Laboratory results published in PubChem BioAssay AID1159580 (chemical genetic matrix, 2015).
The whole screen tested about 5,500 compounds, of which about 2,000 (36%) were called active. Not shown: some 18% with an inconclusive outcome. No stated cut-off is given here; in the data, active means normalized growth mostly below about 0.91 (no sharp cut-off); inconclusive means no clear call, values can overlap the other calls; inactive means mostly above about 0.92. This is one part of the list.

Experiment: chemical genetic growth profiling, strain panel (AID 1159580);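 further: tested at 20 µM; growth read once vehicle control cultures reached saturation at 30 °C; 1 = growth at the plate median or of vehicle wells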
Settings: growth OD

Measured: normalized growth

CC1(C)O[C@@H]2CC3C4CCC5=CC(=O)C=C[C@]5(C)[C@@]4(F)[C@@H](O)C[C@]3(C)[C@]2(C(=O)CO)O1 (some centres not stated)
inactive: S. cerevisiae deletion strains, locus YJR075W, strain HOC1, stronger effect = lower value 1.01 | S. cerevisiae deletion strains, locus YKL009W, strain mrt4, stronger effect = lower value 1.01 | S. cerevisiae deletion strains, locus YKL068W, stronger effect = lower value 0.999 | S. cerevisiae deletion strains, locus YKL085W, strain MDH1 (second series), stronger effect = lower value 0.996 | S. cerevisiae deletion strains, locus YKL085W, strain MDH1, stronger effect = lower value 0.996 | S. cerevisiae deletion strains, locus YKL160W, strain elf1, stronger effect = lower value 0.968 | S. cerevisiae deletion strains, locus YKL190W, strain CNB1, stronger effect = lower value 1.02 | S. cerevisiae deletion strains, locus YKR001C, strain vps1, stronger effect = lower value 1.01 | S. cerevisiae deletion strains, locus YKR026C, strain gcn3, stronger effect = lower value 1.01 | S. cerevisiae deletion strains, locus YKR091W, strain srl3, stronger effect = lower value 0.992 | S. cerevisiae deletion strains, locus YLL001W, strain dnm1, stronger effect = lower value 1.01 | S. cerevisiae deletion strains, locus YLL026W, stronger effect = lower value 0.982 | S. cerevisiae deletion strains, locus YLL041C, strain sdh2, stronger effect = lower value 0.999 | S. cerevisiae deletion strains, locus YLR027C, strain aat2, stronger effect = lower value 1 | S. cerevisiae deletion strains, locus YLR039C, strain RIC1, stronger effect = lower value 1.01 | S. cerevisiae deletion strains, locus YLR058C, strain SHM2, stronger effect = lower value 1.02 | S. cerevisiae deletion strains, locus YLR102C, strain apc9, stronger effect = lower value 0.998 | S. cerevisiae deletion strains, locus YLR113W, strain HOG1, stronger effect = lower value 0.984 | S. cerevisiae deletion strains, locus YLR221C, strain rsa3, stronger effect = lower value 0.974 | S. cerevisiae deletion strains, locus YLR258W, strain gsy2, stronger effect = lower value 0.979 | S. cerevisiae deletion strains, locus YLR262C, strain YPT6 (second series), stronger effect = lower value 1.01 | S. cerevisiae deletion strains, locus YLR262C, strain YPT6, stronger effect = lower value 1.03 | S. cerevisiae deletion strains, locus YLR268W, strain sec22, stronger effect = lower value 1 | S. cerevisiae deletion strains, locus YLR320W, strain mms22, stronger effect = lower value 0.96 | S. cerevisiae deletion strains, locus YLR330W, strain CHS5, stronger effect = lower value 1.01 | S. cerevisiae deletion strains, locus YLR342W, strain FKS1 (second series), stronger effect = lower value 1.01 | S. cerevisiae deletion strains, locus YLR342W, strain FKS1, stronger effect = lower value 0.986 | S. cerevisiae deletion strains, locus YLR357W, strain rsc2, stronger effect = lower value 0.948 | S. cerevisiae deletion strains, locus YLR370C, strain arc18, stronger effect = lower value 0.996 | S. cerevisiae deletion strains, locus YLR371W, strain rom2, stronger effect = lower value 0.995 | S. cerevisiae deletion strains, locus YLR384C, strain iki3, stronger effect = lower value 0.995 | S. cerevisiae deletion strains, locus YLR418C, strain cdc73, stronger effect = lower value 0.967 | S. cerevisiae deletion strains, locus YML016C, strain PPZ1, stronger effect = lower value 1.01 | S. cerevisiae deletion strains, locus YML032C, strain rad52, stronger effect = lower value 0.997 | S. cerevisiae deletion strains, locus YML120C, strain ndi1, stronger effect = lower value 0.995 | S. cerevisiae deletion strains, locus YML124C, strain tub3, stronger effect = lower value 1.01 | S. cerevisiae deletion strains, locus YMR058W, strain fet3, stronger effect = lower value 1 | S. cerevisiae deletion strains, locus YMR078C, strain ctf18, stronger effect = lower value 0.995 | S. cerevisiae deletion strains, locus YMR125W, strain sto1, stronger effect = lower value 0.992 | S. cerevisiae deletion strains, locus YMR129W, stronger effect = lower value 1.01 | S. cerevisiae deletion strains, locus YMR205C, strain PFK2, stronger effect = lower value 0.961 | S. cerevisiae deletion strains, locus YMR223W, strain ubp8, stronger effect = lower value 1.01 | S. cerevisiae deletion strains, locus YMR231W, strain pep5, stronger effect = lower value 0.998 | S. cerevisiae deletion strains, locus YMR263W, strain SAP30, stronger effect = lower value 1 | S. cerevisiae deletion strains, locus YMR307W, strain GAS1, stronger effect = lower value 0.998 | S. cerevisiae deletion strains, locus YNL067W, strain RPL9B, stronger effect = lower value 1.02 | S. cerevisiae deletion strains, locus YNL071W, strain lat1, stronger effect = lower value 1 | S. cerevisiae deletion strains, locus YNL128W, strain TEP1, stronger effect = lower value 1.02 | S. cerevisiae deletion strains, locus YNL153C, strain GIM3, stronger effect = lower value 1.01 | S. cerevisiae deletion strains, locus YNL183C, strain NPR1, stronger effect = lower value 0.955 | S. cerevisiae deletion strains, locus YNL209W, strain ssb2, stronger effect = lower value 1 | S. cerevisiae deletion strains, locus YNL233W, strain BNI4, stronger effect = lower value 1.01 | S. cerevisiae deletion strains, locus YNL248C, strain rpa49, stronger effect = lower value 0.991 | S. cerevisiae deletion strains, locus YNL250W, strain rad50, stronger effect = lower value 0.993 | S. cerevisiae deletion strains, locus YNL271C, strain bni1, stronger effect = lower value 1.01 | S. cerevisiae deletion strains, locus YNL298W, strain CLA4, stronger effect = lower value 1.01 | S. cerevisiae deletion strains, locus YNL307C, strain MCK1, stronger effect = lower value 1 | S. cerevisiae deletion strains, locus YNL322C, strain KRE1 (second series), stronger effect = lower value 0.961 | S. cerevisiae deletion strains, locus YNL322C, strain KRE1, stronger effect = lower value 1.01 | S. cerevisiae deletion strains, locus YNR049C, strain mso1, stronger effect = lower value 1.01 | S. cerevisiae deletion strains, locus YNR052C, strain pop2, stronger effect = lower value 1 | S. cerevisiae deletion strains, locus YOL006C, strain TOP1, stronger effect = lower value 1.02 | S. cerevisiae deletion strains, locus YOL012C, strain htz1 0.691 | S. cerevisiae deletion strains, locus YOL147C, strain pex11, stronger effect = lower value 1.01 | S. cerevisiae deletion strains, locus YOR001W, strain rrp6, stronger effect = lower value 1 | S. cerevisiae deletion strains, locus YOR061W, strain CKA2, stronger effect = lower value 1.01 | S. cerevisiae deletion strains, locus YOR069W, strain VPS5, stronger effect = lower value 1.02 | S. cerevisiae deletion strains, locus YOR070C, strain gyp1, stronger effect = lower value 0.994 | S. cerevisiae deletion strains, locus YOR080W, strain dia2, stronger effect = lower value 0.998 | S. cerevisiae deletion strains, locus YOR083W, strain WHI5, stronger effect = lower value 0.956 | S. cerevisiae deletion strains, locus YOR106W, strain vam3, stronger effect = lower value 0.966 | S. cerevisiae deletion strains, locus YOR136W, strain idh2, stronger effect = lower value 0.998 | S. cerevisiae deletion strains, locus YOR144C, strain elg1, stronger effect = lower value 1.01 | S. cerevisiae deletion strains, locus YOR184W, strain ser1, stronger effect = lower value 0.99 | S. cerevisiae deletion strains, locus YOR231W, strain MKK1, stronger effect = lower value 0.981 | S. cerevisiae deletion strains, locus YOR265W, strain rbl2, stronger effect = lower value 0.985 | S. cerevisiae deletion strains, locus YOR270C, strain vph1, stronger effect = lower value 1.04 | S. cerevisiae deletion strains, locus YOR290C, strain snf2, stronger effect = lower value 0.979 | S. cerevisiae deletion strains, locus YOR316C, strain cot1, stronger effect = lower value 0.994 | S. cerevisiae deletion strains, locus YPL051W, strain arl3, stronger effect = lower value 0.976 | S. cerevisiae deletion strains, locus YPL055C, strain LGE1, stronger effect = lower value 1.05 | S. cerevisiae deletion strains, locus YPL078C, strain atp4, stronger effect = lower value 0.992 | S. cerevisiae deletion strains, locus YPL106C, strain sse1, stronger effect = lower value 0.923 | S. cerevisiae deletion strains, locus YPL240C, strain hsp82, stronger effect = lower value 1 | S. cerevisiae deletion strains, locus YPL241C, strain CIN2, stronger effect = lower value 1.01 | S. cerevisiae deletion strains, locus YPL256C, strain CLN2, stronger effect = lower value 0.97 | S. cerevisiae deletion strains, locus YPR119W, strain clb2, stronger effect = lower value 0.994 | S. cerevisiae deletion strains, locus YPR141C, strain kar3, stronger effect = lower value 0.998 | S. cerevisiae deletion strains, locus YPR163C, strain tif3, stronger effect = lower value 1.01 | S. cerevisiae deletion strains, locus YPR167C, strain met16, stronger effect = lower value 0.997 | S. cerevisiae deletion strains, strain wtn01, stronger effect = lower value 0.989 | S. cerevisiae strains, strain wild type, stronger effect = lower value 1.01
